This is an account of results in PubChem BioAssay (NCATS).

Molecules are shown by their SMILES. Records with an inconclusive call do not appear. Where a call stands in place of a potency, no number is given. Values without a mark were called inactive. Calls of active or inactive are those of the source. Unless noted, the call rests on the fitted dose curve; in most records, active means well fitted curve in the direction sought with a large enough effect; inconclusive means small, poorly fitted or top-dose-only effect, or another doubt; inactive means no such curve, though single readings can be large; an effect the other way counts as inactive or inconclusive. Bridge positions count the residues as written; N and C are the ends. Square brackets hold non-standard residues; d marks the D form. Peptide text beside a SMILES is read from it. * marks the point of attachment. Ileψ(thiazoline)Cys = CC[C@H](C)[C@H](N)C1=N[C@H](C(=O)*)CS1; d(aIle) = CC[C@H](C)[C@@H](N)C(=O)O; dOrn = NCCC[C@@H](N)C(=O)O

The nature of one test: S16 Schwann cell PMP22 intronic element firefly luciferase assay (AID 624032). Further: nearly all actives have a fitted effect of over 30% in size. The settings on record: S16 rat Schwann cells, PMP22 element FLuc, 24 h; series mostly up to 25.7 µM. A digest of the protocol: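 Rat S16 Schwann cells stably carrying a PMP22 intronic element-driven Fluc reporter were seeded overnight, then exposed to compounds for 24 h at 37 °C. Luminescence was normalized to PTC124 (positive control) and DMSO (0% activity).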
Turning to `O=C(O)COCCN1CCN([C@@H](c2ccccc2)c2ccc(Cl)cc2)CC1`, the Potency result was “inactive”.

On to `CCN(CC)CCOC(=O)[C@@H](Cc1cccc2ccccc12)C[C@@H]1CCCO1`, for which the Potency entry is “inactive”.

For `C[C@@H](CNC1CCCCC1)OC(=O)c1ccccc1`, the Potency entry is “inactive”.

With `CC[C@H](CO)NCCN[C@@H](CC)CO`, the Potency result was “inactive”.

A short description of another test: S16 Schwann cell PMP22 intronic element beta-lactamase assay (AID 624044; calls by dose curve; further: nearly all actives have a fitted effect of over 15% in size). The settings on record: S16 rat Schwann cells, PMP22 element beta-lactamase FRET, 24 h; series mostly up to 17.1 µM. The method in brief: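 Beta-lactamase reporter under a PMP22 intronic regulatory element in stable S16 rat Schwann cells; 24 h compound exposure. 460 nm blue signal normalized between DMSO (0%) and potassium clavulanate, with 535 nm FRET tracking viability; curves classed by r2 and response.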
As for `CN1CCO[C@H](c2ccccc2)c2ccccc2C1`, the Potency result is “inactive”.

In the case of `C[C@H](CCC(=O)O)[C@H]1CC[C@@H]2[C@@H]3[C@@H](O)C[C@H]4C[C@@H](O)CC[C@@]4(C)[C@H]3CC[C@@]21C`, the Potency result is “inactive”.

On to `CN(C/C=C\c1ccccc1)Cc1cccc2ccccc12`, for which the Potency entry is “inactive”.

Take `CCN(CCCCOC(=O)c1ccc(OC)c(OC)c1)[C@@H](C)Cc1ccc(OC)cc1`: the Potency result is “inactive”.

On to `CCC(=O)OCC(=O)[C@@]1(OC(=O)CC)[C@H](C)C[C@@H]2[C@@H]3[C@H]([C@@H](O)C[C@@]21C)[C@]1(C)C=CC(=O)C=C1C[C@@H]3Cl`, for which the Potency result is “inactive”.

Turning to `C[C@H](C(=O)O)c1cccc(Oc2ccccc2)c1`, the Potency entry was “inactive”.

For the molecule `CC1(C)[C@@H](OC(=O)CCC(=O)O)CC[C@@]2(C)[C@H]1CC[C@@]1(C)[C@H]2C(=O)C=C2[C@H]3C[C@](C)(C(=O)O)CC[C@]3(C)CC[C@@]21C`, the Potency result is “inactive”.

Regarding `CCOC(=O)O[C@@H](C)OC(=O)[C@@H]1N2C(=O)[C@@H](NC(=O)[C@@H](N)c3ccccc3)[C@H]2SC1(C)C`, the Potency entry is “inactive”.

For the molecule `Cc1ccsc1/C=C\C1=NCCCN1C`, the Potency entry was “inactive”.

`Cc1cccc(CN2CCN([C@@H](c3ccccc3)c3ccc(Cl)cc3)CC2)c1`: the Potency result was “inactive”.

For `C#C[C@]1(O)CC[C@@H]2[C@H]3CCC4=CCCC[C@@H]4[C@@H]3CC[C@@]21C`, the Potency result is “inactive”.

As for `CCN(CC)CCOC(=O)[C@@H](Cc1cccc2ccccc12)C[C@@H]1CCCO1`, the Potency result is “inactive”.

Turning to `Clc1ccc([C@H](Cn2ccnc2)OCc2c(Cl)cccc2Cl)c(Cl)c1`, the Potency entry was “inactive”.

Turning to `C[C@@H](CNC1CCCCC1)OC(=O)c1ccccc1`, the Potency result is “inactive”.

In the case of `CC[C@H](CO)NCCN[C@@H](CC)CO`, the Potency entry was “inactive”.

Another test is described as follows: qHTS profiling for inhibitors of Plasmodium falciparum proliferation (AID 504749). Further: nearly all actives have a fitted effect of over 60% in size. The following applies: P. falciparum in erythrocytes, SYBR Green DNA, 72 h; at 12.8 µM (top of the series); parasite line A. The method in brief: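 Fluorescence of SYBR Green-bound parasite DNA, read at 485/535 nm, served as the growth measure. Infected erythrocytes were cultured with compound 72 h; artemisinin (0.29 uM) and DMSO wells defined the normalization range.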
Background: In qHTS, concentration-response curves come from the screen itself.
As to `CN1CCO[C@H](c2ccccc2)c2ccccc2C1`, the activity, negative = inhibition was -5.98%.

Regarding `CCN(CCCCOC(=O)c1ccc(OC)c(OC)c1)[C@@H](C)Cc1ccc(OC)cc1`, the activity, negative = inhibition is -10.8%.

Turning to `C[C@H](C(=O)O)c1cccc(Oc2ccccc2)c1`, the activity, negative = inhibition was 2.84%.

For the molecule `CC1(C)[C@@H](OC(=O)CCC(=O)O)CC[C@@]2(C)[C@H]1CC[C@@]1(C)[C@H]2C(=O)C=C2[C@H]3C[C@](C)(C(=O)O)CC[C@]3(C)CC[C@@]21C`, the activity, negative = inhibition was -5.96%.

Take `CCOC(=O)O[C@@H](C)OC(=O)[C@@H]1N2C(=O)[C@@H](NC(=O)[C@@H](N)c3ccccc3)[C@H]2SC1(C)C`: the activity, negative = inhibition is 6.23%.

With `Cc1ccsc1/C=C\C1=NCCCN1C`, the activity, negative = inhibition was 10.5%.

In the case of `C#C[C@]1(O)CC[C@@H]2[C@H]3CCC4=CCCC[C@@H]4[C@@H]3CC[C@@]21C`, the activity, negative = inhibition was 11.7%.

Turning to `CC[C@H](C)[C@H](N)C1=N[C@H](C(=O)N[C@@H](CC(C)C)C(=O)N[C@@H](CCC(=O)O)C(=O)N[C@@H](C(=O)N[C@H]2CCCCNC(=O)[C@@H](CC(N)=O)NC(=O)[C@@H](CC(=O)O)NC(=O)[C@@H](Cc3cnc[nH]3)NC(=O)[C@@H](Cc3ccccc3)NC(=O)[C@@H]([C@@H](C)CC)NC(=O)[C@@H](CCCN)NC2=O)[C@@H](C)CC)CS1` ({Ileψ(thiazoline)Cys}-LE[d(aIle)]K[dOrn][d(aIle)][dF][dH][dD][dN]; lactam 4-C), the activity, negative = inhibition is 0.552%.

Consider `O=C(O)COCCN1CCN([C@@H](c2ccccc2)c2ccc(Cl)cc2)CC1`, for which the activity, negative = inhibition was -5.9%.

For `CCN(CC)CCOC(=O)[C@@H](Cc1cccc2ccccc12)C[C@@H]1CCCO1`, the activity, negative = inhibition is 5.1%.

Consider `CC[C@H](CO)NCCN[C@@H](CC)CO`, for which the activity, negative = inhibition was -3.07%.
